This passage reports INHIBITION results from ChEMBL document CHEMBL4513216, “Probing the Open Global Health Chemical Diversity Library for Multistage-Active Starting Points for Next-Generation Antimalarials” (ACS Infect Dis, 2020).

Hit rate of the full screen: of about 65,000 compounds, about 2,100 (3.2%) showed an effect of 50% or more. The median lay at about -52%. The list comes from a sample in which strong results are over-represented; it also holds similar structures and randomly drawn compounds.

This assay relates to Plasmodium falciparum. Briefly: Screen against P. falciparum Asexual Blood Stage (ABS), at 5uM. Format: functional, Dd2. The note with it: tested at 5 uM.
For `CC(O)CN(C(=O)NC1CC1)C(C)C` (centres undefined), the INHIBITION is -10.2%.
Next, `COc1ccc(CN2C[C@H](OCC3CCOCC3)[C@H]3COC[C@H]32)cc1`: -12.7%; `NC(=O)c1cn2cc(-c3ccccc3Cl)n(CC3CC3)c(=O)c2n1`: -27.5%.
Regarding `CC(C)(C)CN(CCC#N)C(=O)c1cccc(CC#N)c1`, the INHIBITION is given as -98%.
Next, `CC(CNC(=O)c1cc(Cl)ccc1F)N1CCCC1` (centres undefined): 12.4%; `Fc1ccc(CN2CCCC3(CCN(Cc4ncc[nH]4)C3)C2)cc1F` (centres undefined): 60.9%; `OC(c1ccccc1)C1CCN(Cc2csc(-c3ncccn3)n2)CC1` (centres undefined): -49.1%.
Next, `CC(C)c1ncc2c(n1)CN(c1ncnc3[nH]ccc13)CC2`: 4.74%.
Next, `CC(C)=CCN1CCN(Cc2cc(C)c(O)c(C)c2)CC1CCO` (centres undefined): -36%; `Cc1cccc(Cn2cc(Br)c(NS(C)(=O)=O)n2)c1`: -96.25%; `O=C(NC[C@H]1OC[C@@H](N(CC2CC2)CC2CC2)[C@@H]1O)Nc1ccccc1`: 64.8%.
With `Cc1cn2nc(Sc3nnc(C(C)C)n3C)sc2n1`, the INHIBITION turned out to be -104%.
In the case of `O=C(NCc1cn2c(n1)CN(CC1CCOCC1)CC2)C1CCC1` it was -14.2%; in that of `CCn1cc2c(n1)CN(Cc1ccc(C)o1)CC2COCC1CC1` (centres undefined), -68.6%.
Next, `COc1cccc(CN2CCCC2c2cncc(Nc3nncs3)n2)c1` (centres undefined): -8.54%; `CC1(C)CC(n2cc3nc(N4CCOCC4)[nH]cc-3c2=O)CC(C)(C)N1`: -53.2%; `COc1ccccc1-c1ncc(CN2C[C@@H](N(C)C)[C@H](C(C)C)C2)s1`: 54.7%.
For the compound `Cc1nc(SC2CCN(c3sccc3C#N)C2=O)oc1C` (centres undefined), the INHIBITION was -137%.
Next, `Cc1cc(Oc2ccccc2C)nc(C2CCCN2)n1` (centres undefined): 25.4%; `COc1ccc(C(C)NCc2c[nH]nc2C)cc1Br` (centres undefined): 20.5%.
In the case of `CCn1ncc(-c2cc(C(F)(F)F)nc(N3CCC(N)CC3)n2)c1C`, the INHIBITION was found to be 65.2%.
Next, `Cn1c(=O)cc(C(=O)NC(Cc2ccsc2)c2cccnc2)[nH]c1=O` (centres undefined): -41.8%; `CN(Cc1nnc(C2CC2)n1C)S(=O)(=O)c1ccccc1C#N`: -108%.
Next, `CCc1nc(CC(=O)N2CCn3c(CC)nnc3C2)cs1`: 52%.
`COc1ccc(NC(=O)c2nc3ccccc3n(C)c2=O)cc1OC`: the INHIBITION is recorded as -33.5%.
For `c1ccc(N2CCC(NCCc3ccc(-n4cccn4)cc3)CC2)nc1`, the INHIBITION is listed as 39.6%.
As for `Cn1cnc(S(=O)(=O)N2CCCc3cc(F)cc(F)c32)c1Cl`, the INHIBITION was -84.8%.
Next, `N[C@H]1CN(C(=O)c2cnc3cc(Cl)ccc3c2O)C[C@@H]1C1CC1`: -22.9%; `CCS(=O)(=O)N1Cc2ncn(C)c2C(COCC2CCOCC2)C1` (centres undefined): -46.6%; `COCCCNC1N=C(n2nc(C)cc2C)Nc2sc3c(c21)CCCC3` (centres undefined): 46.7%.
On to `O=C(Cn1cc(I)cn1)N1CCCCCC1`, for which the INHIBITION is listed as -34.7%.
Next, `COc1c(CNC2CCc3c(F)cccc32)c(C)nn1C` (centres undefined): -21.6%; `Cc1ccc(CNC(=O)c2cc(Cn3ccnc3C(C)C)[nH]n2)o1`: -76.4%; `Cc1ccc(NC2CCN(C(=O)c3ccc(C)o3)CC2)nn1`: 53.6%.
Next, `COc1ccc(CN(C)C(=O)CN2CC(n3cccn3)C2)cc1F`: 26.7%; `COc1cc(N2CCC3(CCN(Cc4csc(C)n4)C3=O)C2)ncn1` (centres undefined): -8.45%.
In the case of `O=C1Nc2ccccc2CN(CC=Cc2ccccc2)C12CCNC2` (centres undefined) it was 60.2%.
With `CO[C@@H]1CN(c2ccccc2)S(=O)(=O)[C@@]12CCN(Cc1ccccc1)C2`, the INHIBITION worked out at -32.5%.
On to `COC(=O)NCC(=O)NCC1(c2c(F)cccc2F)CCCC1`, for which the INHIBITION is recorded as 69.7%.
For the compound `CN(CC(=O)Nc1cnn(-c2ccccc2S(C)(=O)=O)c1)C1CC1`, the INHIBITION stood at -85.55%.
In the case of `COc1ccccc1C1(CNc2nnc(C)c(C)c2C#N)CCCC1` it was 58.4%.
In the case of `CN(Cc1cccnc1N)Cc1cccc2ncccc12` it was 15.1%; in that of `Cc1ccc(N2CCCC(NCc3ccccn3)C2)nn1` (centres undefined), -71.8%; in that of `CCC(CC)C(=O)NCCC(=O)N1CCN(c2ccccn2)CC1`, -123%.
In the case of `CN(C)CCCNC(=O)c1cc(-c2ccc3c(c2)CCO3)n[nH]1` it was -55.4%; in that of `COc1ccccc1C1(C(=O)NCCN2CCCCC2)CCOCC1`, -35.3%; in that of `CC(C)CNc1cc(-c2c[nH]nc2C2CCN(C(=O)C3CC3)C2)ccn1` (centres undefined), 84.6%.
For the compound `Cc1ccccc1C(=O)N1Cc2c(Cn3ccnc3)nn(C)c2C1`, the INHIBITION was determined as -35.3%.
Turning to `Cc1ncc(CN2CCC(CNS(=O)(=O)C3CC3)C2)cn1` (centres undefined), the INHIBITION is -131%.
Next, `O=C([C@@H]1COC[C@H]2CN(C3CCCC3)C[C@H]21)N1CCC(F)CC1`: -68.8%; `CNS(=O)(=O)c1cccc(C(C)NCc2ccsc2)c1` (centres undefined): 67.2%; `O[C@H]1CCN(CC2CC2)[C@H]1Cc1ccncc1`: -6.99%.
Next, `COc1ccc(-c2cnc(N(C)C)nc2C2CNCCO2)cc1` (centres undefined): 28.8%.
Next, `COCC(=O)N(C)Cc1nc(N2CCCC2)ncc1-c1ccncc1`: -9.28%; `CC(Cn1cccn1)NCCCc1nc(-c2cccs2)no1` (centres undefined): 67.8%; `CS(=O)(=O)N1CCN(C(=O)C2CSCCC(=O)N2)CC1` (centres undefined): -38.6%.
For the compound `O=C(c1cscn1)N1CCO[C@H]2[C@@H](Oc3ccccn3)CC[C@@H]21`, the INHIBITION was -20.9%.
Next, `COc1ccc(-n2cnnc2SCC(=O)NC(C)C)cn1`: -44.5%.
`COCCN(C(=O)c1ccccn1)c1nc2c(s1)CCc1c-2cnn1C`: the INHIBITION is 6.99%.
Take `Fc1ccc(CN2CCCN(Cc3cscn3)CC2)cc1`: the INHIBITION is 43.6%.
Next, `COCc1noc(CNc2nc(C3CCCC3)nc3c2CCNCC3)n1`: 27.3%.
Next, `Cn1ccnc1CN(Cc1ccccn1)Cc1ccccc1Cl`: 79.4%; `Cc1noc([C@@H]2C[C@H]3OCC[C@H]3N(Cc3cc(C)c(C)o3)C2)n1`: -151%.
On to `CC(C)c1nnc(CN2CCCC(Cn3cncn3)C2)o1` (centres undefined), for which the INHIBITION was 53.1%.
In the case of `CCn1ncc2c(C(F)(F)F)cc(-c3ccn(C)n3)nc21` it was -88%; in that of `OCC1CCCCN1CCn1ccnc1-c1nc2ccccc2[nH]1` (centres undefined), 13.2%.
In the case of `Cn1cc(CN2CCCN(C(=O)c3cc(Cl)cn3C)CC2)cn1`, the INHIBITION is recorded as -7.21%.
Next, `CCOC(=O)C1CCN(C(=O)c2cnn(-c3ccccc3F)c2N)CC1`: -221%; `Cc1nccn1-c1cccc(C2CCCN(C3CCCCC3)C2)n1` (centres undefined): 44.3%.
